Data as given in PubChem BioAssay (Tox21).
Records with an inconclusive call do not appear. A number with no mark means an inactive call. Calls come from the whole dose curve; as a rule, active = well fitted activation curve with a large enough effect in the signal ratio in the repeat runs (not every such curve was filed as active); inconclusive = weak or mixed curves, or effect the other way; inactive = flat fitted curve, though single readings scatter; the % refers to the signal ratio.
% is set by controls: 0 for no effect and ±100 for the full control effect.

Experiment: qHTS assay to identify small molecule agonists of the endoplasmic reticulum stress response signaling pathway (AID 1159516)
Settings: ESRE-bla HeLa, ER stress beta-lactamase reporter, 5 h; series mostly up to 61 µM; activation: at the top concentration
From the text: National Center for Advancing Translational Sciences [NCATS]
NIH Chemical Genomics Center [NCGC]
U.S. Environmental Protection Agency [EPA]
National Institutes of Environmental Health Sciences [NIEHS]
National Toxicology Program [NTP]
U.S. Food and Drug Administration [FDA]
Endoplasmic Reticulum (ER) plays an important role in cellular signaling, protein folding/maturation, stress response, lipid biosynthesis, calcium storage and release etc. Under stress conditions, proteins in ER misfold or unfold, and leading to the expression of ER stress responsive genes. ER stress has been associated with a variety of pathophysiological conditions such as cancer, inflammation, neurodegenerative diseases, diabetes, ischemic heart disease etc. To identify the compounds that induce ER stress response, an ER stress reporter cell line, CellSensor ESRE-bla HeLa (Life Technologies, Carlsbad, CA) containing a beta-lactamase reporter gene under control of the Endoplasmic reticulum Stress Response Element (ESRE) was used to screen Tox21 10K compound library.
Tox21 Assay Protocol Summary:
ESRE-bla HeLa cells were dispensed at 1,500 cells/6 uL of assay medium per well into black wall/clear-bottom 1536-well plates using a Multidrop Combi (ThermoFisher Scientific, Waltham, MA) dispenser. After the assay plates were incubated at 37 C and 5% CO2 for an overnight, 23 nL of compounds dissolved in DMSO, positive controls or DMSO only was transferred to the assay plate by a Pintool station (Kalypsys, San Diego, CA). The assay plates were incubated at 37 C and 5% CO2 for 5 hr. One uL of LiveBLAzer B/G FRET substrate (Life Technologies) was added using a Flying Reagent Dispenser (Aurora Discovery, San Diego, CA) and the plates were incubated at room temperature for 2 hr. Fluorescence intensity (405 nm excitation, 460 nm and 530 nm emissions) was measured using an Envision plate reader (PerkinElmer, Shelton, CT).
In the case of `CC(COc1ccc(Oc2ccccc2)cc1)Oc1ccccn1` (stereo not given), the “activation” value is reported as -0.469%.
In the case of `O=C(Nc1ccccc1)N(Cc1ccc(Cl)cc1)C1CCCC1`, the “activation” value is reported as -0.262%.
With `CCOC(=O)C1(c2ccccc2)CCN(CCc2ccc(N)cc2)CC1` the “activation” value was -1.34%.
In the case of `CCS(=O)(=O)C(C)(C)S(=O)(=O)CC`, the “activation” value is reported as 2.35%.
In the case of `Fc1ccc(C2(Cn3cncn3)OC2c2ccccc2Cl)cc1` (stereo not given), the “activation” value is reported as -4.87%.
With `Cc1ccccc1CO[C@@H]1C[C@@]2(C(C)C)CC[C@]1(C)O2` the “activation” value was 3.59%.
For `C#C[C@]1(O)C=C[C@H]2[C@@H]3CCC4=CC(=O)CC[C@@H]4[C@H]3CC[C@@]21CC`, the “activation” value was -4.14%.
In the case of `NC(=O)O`, the “activation” value is reported as -1.28%.
In the case of `O=NN1CCN(N=O)CC1`, the “activation” value is reported as -1.85%.
In the case of `C(CCOCC1CO1)COCC1CO1` (stereo not given), the “activation” value is reported as -0.99%.
With `O=[N+]([O-])c1cccc(O)c1` the “activation” value was 0.799% [at 78.8 µM].
With `COc1cc(OC)nc(NC(=O)NS(=O)(=O)c2ncccc2OCC(F)(F)F)n1` the “activation” value was -2.03%.
For `CNC(=O)N(C)c1nc2ccccc2s1`, the “activation” value was 0.0252%.
In the case of `CC(C)COP(=O)(OCC(C)C)OCC(C)C`, the “activation” value is reported as -0.138%.
For `Cc1cc(C)nc(Nc2ccccc2)n1`, the “activation” value was -0.303%.
With `COC(C)(C)C` the “activation” value was -0.14%.
In the case of `CCC(C)n1c(=O)[nH]c(C)c(Br)c1=O` (stereo not given), the “activation” value is reported as -0.205%.
With `CC1CN1P(=O)(N1CC1C)N1CC1C` (stereo not given) the “activation” value was -0.616%.
For `C=C(C)CN(CC)c1c([N+](=O)[O-])cc(C(F)(F)F)cc1[N+](=O)[O-]`, the “activation” value was -0.128%.
For `CC(CCc1ccccc1)NC(C)C(O)c1ccc(O)cc1` (stereo not given), the “activation” value was -0.421%.
For `CC(N)=S`, the “activation” value was -0.792%.
With `CC(C)(C)NCC(O)c1cc(Cl)c(N)c(Cl)c1` (stereo not given) the “activation” value was -0.474%.
In the case of `O=C(CCN1CC1)OCC(CO)(COC(=O)CCN1CC1)COC(=O)CCN1CC1`, the “activation” value is reported as 1.15%.
In the case of `OC(Cn1cncn1)(c1ccc(F)cc1)c1ccccc1F` (stereo not given), the “activation” value is reported as 1.92%.
For `CNC(=O)Oc1ccccc1C1OCCO1`, the “activation” value was -1.67%.
For `N#CC(CCc1ccc(Cl)cc1)(Cn1cncn1)c1ccccc1` (stereo not given), the “activation” value was -3.96%.
For `CC1=NNC(=O)N(/N=C/c2cccnc2)C1`, the “activation” value was 0.691%.
In the case of `CC1(C)CON(Cc2ccccc2Cl)C1=O`, the “activation” value is reported as 4.98%.
For `NC(=O)c1cc([N+](=O)[O-])cc([N+](=O)[O-])c1`, the “activation” value was -1.61%.
In the case of `CC(=O)CCc1ccc2c(c1)OCO2`, the “activation” value is reported as -4.44%.
With `CC1CCC(=O)O1` (stereo not given) the “activation” value was -1.31%.
With `CCCCOC(=O)[C@@H](C)Oc1ccc(Oc2ccc(C#N)cc2F)cc1` the “activation” value was 1.39%.
In the case of `c1coc(-c2nc3ccccc3[nH]2)c1`, the “activation” value is reported as -0.354%.
For `O=C1CN=C(c2ccccc2)c2cc([N+](=O)[O-])ccc2N1`, the “activation” value was -0.0102%.
With `CCc1cc2c(s1)-n1c(C)nnc1CN=C2c1ccccc1Cl` the “activation” value was 0.917%.
In the case of `CCOP(=S)(OCC)Oc1nc(Cl)n(C(C)C)n1`, the “activation” value is reported as 3.11%.
In the case of `CCC1(c2ccccc2)C(=O)NC(=O)NC1=O`, the “activation” value is reported as -0.727% [at 78.8 µM].
For `c1cc2c(c(N3CCNCC3)c1)OCCO2`, the “activation” value was -1.4%.
In the case of `O=C(CCCN1CCC(n2c(=O)[nH]c3ccccc32)CC1)c1ccc(F)cc1`, the “activation” value is reported as 2.68%.
In the case of `O=C1c2ccccc2C(=O)c2ccccc21`, the “activation” value is reported as 2.29% [at 28.5 µM].
